{
  "source": "PubChem BioAssay AID504905",
  "about": "(The Scripps Research Institute Molecular Screening Center, 2011)",
  "note": "The other results are listed elsewhere or left out. Values without a mark were called inactive. Calls of active or inactive are those of the source. Rule as the data show it: active = activation above about 17%; inactive = the rest.",
  "data": [
    {"molecular_target": "5-hydroxytryptamine receptor 5A (Homo sapiens) (UniProt P47898)", "sequence (P47898 whole entry, looked up)": "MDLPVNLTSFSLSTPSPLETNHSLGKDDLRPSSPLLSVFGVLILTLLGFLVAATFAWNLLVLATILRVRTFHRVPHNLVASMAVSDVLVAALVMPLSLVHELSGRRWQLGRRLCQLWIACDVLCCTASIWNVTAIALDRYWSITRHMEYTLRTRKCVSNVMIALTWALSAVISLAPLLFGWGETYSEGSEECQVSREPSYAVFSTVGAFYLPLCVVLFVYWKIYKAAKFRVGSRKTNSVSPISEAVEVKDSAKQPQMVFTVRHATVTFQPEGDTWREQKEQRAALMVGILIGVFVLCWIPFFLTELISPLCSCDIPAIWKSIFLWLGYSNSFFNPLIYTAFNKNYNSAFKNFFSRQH", "test": "activation of human 5-HT5A receptor – cell-based, luminescence, counter-screen for OPRM1-OPRD1 heterodimer agonist project (AID 504905);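 also: 0% = vehicle-treated cells and 100% = reference agonist response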", "conditions": "HTR5A agonist counterscreen, at 9.3 µM, stronger effect = higher value", "values": [
      {"smiles": "Cc1ccc(Nc2ccccc2N)cc1", "activation": "0.79%"},
      {"smiles": "CN(C)C(CNC(=O)Cc1ccc([N+](=O)[O-])cc1)c1ccccc1", "note": "(stereo unspecified)", "activation": "1.22%"},
      {"smiles": "COc1cc(C(=O)OC(C)C(=O)NCC2CCCCC2)cc(NC(=O)c2ccco2)c1OC", "note": "(stereo unspecified)", "activation": "-2.12%"},
      {"smiles": "CN(C)CCCN(C(=O)c1ccc(S(=O)(=O)N2CCCc3ccccc32)cc1)c1nc2ccc(F)cc2s1", "activation": "7.49%"},
      {"smiles": "Cc1ccc(O)c(NC(=S)NC(=O)COc2ccc(Br)cc2)c1", "activation": "0.97%"},
      {"smiles": "Cc1ccc(S(=O)(=O)N(CC(=O)Nc2cccnc2)c2ccc(Br)cc2)cc1", "activation": "0.5%"},
      {"smiles": "COCCCNc1nc2c(-c3cccc(C)c3)nnn2c2ccc(Cl)cc12", "activation": "8.68%"},
      {"smiles": "CCOC(=O)c1c(C)[nH]c2c1-c1ccccc1C(=O)C2=O", "activation": "9.05%"},
      {"smiles": "CC(OC(=O)/C=C/c1ccccc1)C(=O)Nc1ccc(C(N)=O)cc1", "note": "(stereo unspecified)", "activation": "0.16%"},
      {"smiles": "CCOC(=O)C1(CC2CCCCO2)CCN(Cc2nc(-c3cccs3)oc2C)CC1", "note": "(stereo unspecified)", "activation": "3.31%"},
      {"smiles": "CC1CCCN(CCOCCOc2ccccc2-c2ccccc2)C1", "note": "(stereo unspecified)", "activation": "1.05%"},
      {"smiles": "CN(C)C(CNC(=O)c1ccc(S(=O)(=O)NCc2ccco2)cc1)c1ccccc1", "note": "(stereo unspecified)", "activation": "4.56%"},
      {"smiles": "O=C1N/C(=C/c2cccs2)C(=O)N1Cc1ccc(F)cc1", "activation": "27.5% (active)"},
      {"smiles": "COc1cc(/C=N/NC(=O)Nc2ccccc2)ccc1OCCOc1ccccc1C", "activation": "10.4%"},
      {"smiles": "O=C(NCc1cn2ccsc2n1)Nc1ccc(Cl)cc1", "activation": "-5.53%"},
      {"smiles": "CN1C(CC(=O)Nc2ccc(Br)cc2)c2ccccc2CC1(C)C", "note": "(stereo unspecified)", "activation": "5.83%"},
      {"smiles": "Cc1ccc(-n2c(SCC(=O)NCCC3=CCCCC3)nc3n[nH]c(C)c3c2=N)cc1Cl", "activation": "1.57%"},
      {"smiles": "Clc1ccc(COn2c(-c3ccc(Cl)cc3Cl)nc3ncccc32)cc1", "activation": "0.23%"},
      {"smiles": "CN1CCN(c2ccc([N+](=O)[O-])c(Sc3nc4ccccc4[nH]3)c2)CC1", "activation": "-0.05%"},
      {"smiles": "COc1ccc(-n2nnnc2-c2nc3ccccc3s2)cc1", "activation": "4.69%"},
      {"smiles": "O=C(Nc1ccc(OC(F)(F)F)cc1)c1ccc2c(c1)no[n+]2[O-]", "activation": "1.96%"}
    ]}
  ]
}
